Source: PubChem
KB-3-1 tox: qHTS assay for MDR1-selective chemotherapeutics: Primary screen using the parental adenocarcinoma cell KB-3-1 | Potency, µM (doses to about 46.1 µM), actives largely listed as cytotoxic | KB-3-1 viability, CellTiter-Glo ATP luminescence, 72 h | 400,000 compounds, 1.4% hits | AID 1347075, 2019; further: nearly all actives have a fitted effect of over 60% in size
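Parental KB-3-1 viability, qHTS format: 72 h compound exposure, 37 °C; CellTiter-Glo; media-only wells and DMSO plates as controls; concentration-effect fits on corrected data.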
ATXN viability: Viability Counterscreen for Primary qHTS for Inhibitors of ATXN expression; S2 cells (HEK-293 line with an ATXN2-luciferase reporter) viability, CellTiter-Fluor protease fluorescence, 24 h; Potency, µM (top dose mostly 56.7 µM), usual class: cytotoxic; 400,000 compounds, 0.49% hits; further: nearly all actives have a fitted effect of over 40% in size
TGFb inhibitor: qHTS for Inhibitors of TGF-b; HepG2 CAGA-GFP TGF-b/SMAD3 reporter, GFP fluorescence, 18 h; TGF-beta stimulated, 500 pg/mL final; Potency, µM (titrated, usually from 46.1 µM), usual class: inhibitors; 410,000 compounds, 1.2% hits; further: nearly all actives have a fitted effect of over 65% in size
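Inhibition was scored as loss of TGF-beta-induced (500 pg/mL final, 18 hours, 37 degrees C) GFP in HEPG2 cells carrying a CAGA-GFP reporter, in DMEM with 1% FBS. Well GFP was summed per cell; Activity was normalised to unstimulated and stimulated DMSO wells, then concentration-response fitting.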
HepG2 tox: qHTS for Inhibitors of TGF-b: Cytotox Counterscreen; HepG2 CAGA-GFP viability, ATP luminescence, 18 h; Potency, µM (doses to about 46.1 µM), usual class: cytotoxic; 410,000 compounds, 0.76% hits; AID 588856, 2011
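HepG2 CAGA-GFP cells (1000/well, DMEM with 1% FBS) received compound, then TGF-beta at 500 pg/mL final, and were incubated 18 hours at 37 degrees C. Viability was read by CellTiter-Glo luminescence. Media-only wells were set as complete cell-killing and DMSO as no toxicity.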
ATXN2 expr inh: Primary qHTS for Inhibitors of ATXN expression. HEK-293 ATXN2-luciferase reporter, luminescence, 24 h. Potency, µM (top dose mostly 57 µM), hits mostly inhibitors. 360,000 compounds, 0.72% hits. AID 1745845, 2022; further: nearly all actives have a fitted effect of over 55% in size
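qHTS (up to 57 uM final) was run with 24 h compound exposure of reporter cells at 37 °C. Each well was multiplexed: SteadyGlo luminescence measured ATXN2-luciferase expression after a fluorogenic Gly-Phe-AFC viability readout (25 uM final).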
KB-V1 cytotox: qHTS assay for MDR1-selective chemotherapeutics: Primary screen using the drug-selected MDR subline cells KB-V1. KB-V1 MDR cells viability, CellTiter-Glo, 72 h. Potency, µM (highest dose often 46.1 µM), most hits filed as cytotoxic. 400,000 compounds, 3.4% hits. AID 1347076, 2019; further: nearly all actives have a fitted effect of over 60% in size
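KB-V1 MDR subline cells in DMEM (phenol-red free, 10% FBS) exposed to compounds in qHTS concentration series for 72 h at 37 degrees C. Viability read by CellTiter-Glo luminescence; concentration-effect curves fitted after normalization and correction.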
Of the large screens only hits and unclear results are named; the others gave an inactive call; ! = a repeat was not active. Sampled rows, rich in hits. Any-hit rate of the full collection: about 5.9%. The call rests on the fitted dose curve; in most records, active means well fitted curve in the direction sought with a large enough effect; inconclusive means small, poorly fitted or top-dose-only effect, or another doubt; inactive means no such curve, though single readings can be large; an effect the other way counts as inactive or inconclusive.

CN(Cc1cnc2nc(N)nc(N)c2n1)c1ccc(C(=O)N[C@@H](CCC(=O)O)C(=O)O)cc1	KB-3-1 tox 0.065µM!, ATXN viability inconclusive, ATXN2 expr inh 32µM!, KB-V1 cytotox 0.029µM!
COc1cc(C(=O)NC2CCN(C)CC2)ccc1Nc1ncc2c(n1)N(C1CCCCC1)CCC(=O)N2C	KB-3-1 tox inconclusive, ATXN viability inconclusive, TGFb inhibitor inconclusive, HepG2 tox 13µM
CCc1nc2c(OCC(=O)c3ccc(F)cc3)cccn2c1N(C)C(=O)C(C)C	none
COc1ccc(C(CC(=O)Nc2ccc(OC)c(OC)c2)N2Cc3ccccc3C2=O)cc1 (stereo not given)	TGFb inhibitor inconclusive (no result: KB-3-1 tox, ATXN viability, ATXN2 expr inh, KB-V1 cytotox)
Cc1ccccc1NS(=O)(=O)c1cc(C(=O)NCCC2=CCCCC2)ccc1C	ATXN viability inconclusive, TGFb inhibitor inconclusive, ATXN2 expr inh inconclusive, KB-V1 cytotox inconclusive
COC(=O)c1cnn(-c2nc(OC)cc(OC)n2)c1C	KB-V1 cytotox 16µM
Cn1c(C(=O)N2CCN(c3ccc(Cl)cc3)CC2)cc2c(=O)[nH]c3ccccc3c21	none
Cc1cc(C)n2nc(SCC(=O)N3CCCC3)nc2n1	none
CCc1ccc2oc(-c3ccc(NC(=O)c4cccc(Cl)c4Cl)cc3)nc2c1	KB-3-1 tox inconclusive, ATXN viability inconclusive
Cc1ccc(-n2nnnc2SCC(=O)NCC2(N3CCOCC3)CCCCC2)c(C)c1	ATXN viability inconclusive, KB-V1 cytotox 21µM
O=C(CCS(=O)(=O)c1nc(-c2cccs2)cc(C(F)(F)F)n1)Nc1cccc(O)c1	TGFb inhibitor inconclusive (no result: KB-3-1 tox, ATXN viability, ATXN2 expr inh, KB-V1 cytotox)
COC(=O)c1sccc1S(=O)(=O)N(CC(=O)Nc1ccc(C)cc1)c1ccccc1	none
COc1cc(Cl)cc2c1Sc1ccccc1/C2=C/CCN(C)C	KB-3-1 tox inconclusive, KB-V1 cytotox inconclusive
CCOC(OCC)c1cn(Cc2ccc(C(=O)c3ccccc3)cc2)nn1	KB-3-1 tox 18µM, TGFb inhibitor inconclusive, KB-V1 cytotox inconclusive
CC(C)(C)CC(=O)NC(=S)NCc1ccccc1	KB-3-1 tox inconclusive, ATXN viability inconclusive, TGFb inhibitor inconclusive
COc1cc(C(=O)NC(c2ccccc2Cl)c2cc(Cl)c3cccnc3c2O)cc(OC)c1OC (stereo not given)	TGFb inhibitor inconclusive (no result: KB-3-1 tox, ATXN viability, ATXN2 expr inh, KB-V1 cytotox)
O=c1ccc2ccccc2c2ccccc12	KB-3-1 tox 8.2µM, ATXN viability inconclusive, TGFb inhibitor 13µM, ATXN2 expr inh 5µM, KB-V1 cytotox inconclusive
CC(=O)Nc1ccc(/C=C/C(=O)c2ccc(-n3nncc3-c3ccccc3)cc2)cc1	TGFb inhibitor inconclusive (no result: ATXN viability, ATXN2 expr inh)
COc1cc2c(cc1Cl)/C(=C\CCN(C)C)c1ccccc1S2	KB-3-1 tox inconclusive, ATXN viability inconclusive, TGFb inhibitor inconclusive, KB-V1 cytotox 16µM
CN(C)c1ccc(C=O)c(O)c1	none (no result: ATXN viability, ATXN2 expr inh)
CC(=O)c1c(C)oc2ccc(N(C(=O)Oc3ccccc3)S(=O)(=O)c3ccc(Cl)cc3)cc12	none
O=c1c(Cl)c(Cl)cnn1Cc1nnc(-c2ccccc2Br)o1	TGFb inhibitor 15.8µM, ATXN2 expr inh inconclusive, KB-V1 cytotox inconclusive (no result: ATXN viability)
CCC(C)[C@H]1CNCCN1CCc1cc(C(F)(F)F)cc(C(F)(F)F)c1 (stereo not given in full)	ATXN viability inconclusive, TGFb inhibitor inconclusive, ATXN2 expr inh inconclusive
O=C(c1ccccc1)N1N=C(c2ccccc2)CC1c1ccc2nccnc2c1 (stereo not given)	TGFb inhibitor inconclusive, KB-V1 cytotox 7.31µM
CC(O)(c1cccc(F)c1)c1nc(-c2csc3ccccc23)cs1 (stereo not given)	ATXN viability inconclusive, TGFb inhibitor 13µM
Cc1ccc(NC(C)c2cc(Cl)ccc2O)cc1 (stereo not given)	HepG2 tox 11µM
O=S(=O)(c1ccc2c(c1)OCCO2)N1CCC(c2nc3ccc(Cl)cc3[nH]2)CC1	ATXN viability inconclusive, TGFb inhibitor inconclusive, ATXN2 expr inh 16µM, KB-V1 cytotox 2.9µM
CCOc1ccc(S(=O)(=O)N2CCCCC2)cc1NC(=O)Cc1cccs1	KB-V1 cytotox 23µM
CCCCCCSc1cccc(-c2nc3ccc(C)cn3c2NCc2ccccc2)c1	ATXN viability inconclusive, TGFb inhibitor inconclusive
CC(c1ccccc1)n1cc(C(=O)NCc2ccccn2)nn1 (stereo not given)	none
OCCN(CC(O)Cn1ccc2ccccc21)CC(O)Cn1ccc2ccccc21 (stereo not given)	TGFb inhibitor inconclusive, KB-V1 cytotox 14.6µM
COCCNc1nc(SCC(=O)N2CCN(c3ccccc3)CC2)nc2ccccc12	TGFb inhibitor inconclusive, KB-V1 cytotox 9.2µM
CCCCNc1c(-c2cccc(-c3cc(C(C)=O)cs3)c2)nc2cc(C)ccn12	KB-3-1 tox inconclusive, ATXN viability 11µM, TGFb inhibitor inconclusive, ATXN2 expr inh 22µM
CCOc1ccccc1NC(=O)c1cc(=O)c2ccc(C)cc2o1	none
O=C(Cc1ccccc1)N1CCCC(c2nc(-c3ccc(S(=O)(=O)N4CCCC4)cc3)no2)C1 (stereo not given)	ATXN viability inconclusive, KB-V1 cytotox 9.2µM
CCN(CC)c1ncnc2c1ncn2[C@H]1CN(Cc2ccccc2)C[C@@H](CO)O1	none
